Inconclusive results are not listed. Some compounds were tested as several samples or in several runs, with calls that do not always agree. Activity calls are given as the source filed them. Unless noted, the call rests on the fitted dose curve; in most records, active means well fitted curve in the direction sought with a large enough effect; inconclusive means small, poorly fitted or top-dose-only effect, or another doubt; inactive means no such curve, though single readings can be large; an effect the other way counts as inactive or inconclusive.
Columns and labels:
[1] = Primary qHTS for small molecule stabilizers of the endoplasmic reticulum resident proteome: Secreted ER Calcium Modulated Protein (SERCaMP) assay (AID 1508630); further: on the % scale 0 is the no-effect control and ±100 the full control effect
Procedure, shortened: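 The SH-SY5Y reporter protocol was run at 3 concentrations up to 38.3 uM (primary) or 11 concentrations (follow-up): 16 h compound, 100 nM thapsigargin for 4 h, then extracellular luciferase luminescence.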

[2] = Primary qHTS for inhibitors of nuclear receptor binding SET domain protein 2 (NSD2) in an isogenic RCH-ACV NSD2 p.E1099K mutant (9B) (AID 1645876); further: nearly all actives have a fitted effect of over 70% in size; further: potency means the concentration at half of the fitted maximal effect; on activity change, negative = viability loss: on the % scale 0 is the no-effect control and ±100 the full control effect
[3] = Primary qHTS for inhibitors of nuclear receptor binding SET domain protein 2 (NSD2) in an RCH-ACV wild type WT cells (2C) (AID 1645877); further: nearly all actives have a fitted effect of over 70% in size; further: potency means the concentration at half of the fitted maximal effect; on activity change, negative = cell killing: on the % scale 0 is the no-effect control and ±100 the full control effect
[4] = molecular target: Papain (Carica papaya) (UniProt P00784); assay: Primary qHTS assay for inhibitors of the protease papain (AID 1645873);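 further: papain turnover of Z-FR-AMC read as the AMC fluorescence gain over 10 min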; further: potency means the concentration at half of the fitted maximal effect
Chain of Papain (Carica papaya) (P00784 whole entry, looked up): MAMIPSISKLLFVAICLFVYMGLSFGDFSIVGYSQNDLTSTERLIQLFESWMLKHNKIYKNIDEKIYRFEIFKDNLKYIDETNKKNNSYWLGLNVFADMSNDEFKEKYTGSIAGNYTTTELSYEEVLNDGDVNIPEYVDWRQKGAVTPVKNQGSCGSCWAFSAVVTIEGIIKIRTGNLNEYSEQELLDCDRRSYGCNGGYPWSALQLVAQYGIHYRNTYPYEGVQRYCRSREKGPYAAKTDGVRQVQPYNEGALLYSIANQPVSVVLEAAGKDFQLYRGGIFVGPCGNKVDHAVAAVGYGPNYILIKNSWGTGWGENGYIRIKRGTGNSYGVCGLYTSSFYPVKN

[5] = molecular target: Cytochrome P450 2D6 (Homo sapiens) (UniProt P10635); assay: Cytochrome P450 family 2 subfamily D member 6 (CYP2D6) small molecule antagonists: luciferase biochemical (cell-free) qHTS assay (AID 1645840; active means well fitted curve in the direction sought with a large enough effect in the repeat runs; an effect the other way counts as inactive or inconclusive; further: nearly all actives have a fitted effect of over 55% in size; further: potency means the concentration at half of the fitted maximal effect)
Chain of Cytochrome P450 2D6 (Homo sapiens) (P10635 whole entry, looked up): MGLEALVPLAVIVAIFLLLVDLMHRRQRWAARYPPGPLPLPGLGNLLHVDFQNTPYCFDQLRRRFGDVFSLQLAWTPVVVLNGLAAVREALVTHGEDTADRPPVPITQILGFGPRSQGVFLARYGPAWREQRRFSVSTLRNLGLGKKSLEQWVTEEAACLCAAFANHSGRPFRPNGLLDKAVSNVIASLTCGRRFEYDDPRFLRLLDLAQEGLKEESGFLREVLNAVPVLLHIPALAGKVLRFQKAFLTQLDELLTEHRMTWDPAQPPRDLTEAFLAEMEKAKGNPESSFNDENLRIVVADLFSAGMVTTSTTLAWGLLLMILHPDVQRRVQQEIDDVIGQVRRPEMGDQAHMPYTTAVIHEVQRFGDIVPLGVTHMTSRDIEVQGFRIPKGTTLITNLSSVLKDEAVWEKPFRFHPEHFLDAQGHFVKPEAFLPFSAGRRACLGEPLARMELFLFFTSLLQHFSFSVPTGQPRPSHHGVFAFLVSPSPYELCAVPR
Procedure, shortened: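 P450-Glo CYP2D6 system: proluciferin substrate converted by enzyme to luciferin, read by luminescence proportional to activity. Enzyme-substrate mix with compound 10 min at room temperature, then NADPH regeneration 1 h before detection reagent.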

[6] = molecular target: Rap guanine nucleotide exchange factor 3 (Homo sapiens) (UniProt O95398); assay: Confirmatory qHTS for agonist of cAMP-regulated guanine nucleotide exchange factor 3 (EPAC1) (AID 1645881);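 further: EPAC1 catalysed release of BODIPY-GDP from Rap1B seen as fluorescence loss; 100% = effect of cAMP agonist control; nearly all actives have a fitted effect of over 75% in size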
Chain of Rap guanine nucleotide exchange factor 3 (Homo sapiens) (O95398 whole entry, looked up): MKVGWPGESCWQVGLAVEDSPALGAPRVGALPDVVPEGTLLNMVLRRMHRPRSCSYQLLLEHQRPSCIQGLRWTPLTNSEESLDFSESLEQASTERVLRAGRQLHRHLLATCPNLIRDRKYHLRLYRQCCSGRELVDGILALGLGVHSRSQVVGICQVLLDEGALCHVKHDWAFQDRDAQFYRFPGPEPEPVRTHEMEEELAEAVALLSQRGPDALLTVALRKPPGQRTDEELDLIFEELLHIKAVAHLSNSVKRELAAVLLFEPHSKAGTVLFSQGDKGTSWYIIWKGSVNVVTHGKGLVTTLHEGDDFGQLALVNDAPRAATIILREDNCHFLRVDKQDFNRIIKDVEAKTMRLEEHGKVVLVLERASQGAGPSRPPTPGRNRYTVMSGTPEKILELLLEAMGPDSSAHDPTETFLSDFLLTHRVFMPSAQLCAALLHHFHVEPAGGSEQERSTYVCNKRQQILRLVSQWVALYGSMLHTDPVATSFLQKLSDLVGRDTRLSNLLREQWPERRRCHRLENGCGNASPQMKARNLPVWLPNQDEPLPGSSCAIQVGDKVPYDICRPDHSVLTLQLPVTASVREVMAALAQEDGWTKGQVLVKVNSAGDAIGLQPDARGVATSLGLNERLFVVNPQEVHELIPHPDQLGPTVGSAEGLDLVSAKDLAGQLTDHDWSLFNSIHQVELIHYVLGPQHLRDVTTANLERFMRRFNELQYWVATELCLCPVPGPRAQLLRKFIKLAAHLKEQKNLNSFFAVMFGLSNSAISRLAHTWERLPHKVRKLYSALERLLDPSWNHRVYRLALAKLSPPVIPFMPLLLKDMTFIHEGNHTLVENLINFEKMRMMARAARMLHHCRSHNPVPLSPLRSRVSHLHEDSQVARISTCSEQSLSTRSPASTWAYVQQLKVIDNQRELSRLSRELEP

[7] = molecular target: Rap guanine nucleotide exchange factor 4 (Homo sapiens) (UniProt Q8WZA2); assay: Confirmatory qHTS for agonist of cAMP-regulated guanine nucleotide exchange factor 4 (EPAC2) (AID 1645884);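 further: nucleotide exchange releases bodipy-GDP from Rap1 and this lowers its fluorescence; on the % scale 0 is the no-effect control and ±100 the full control effect; nearly all actives have a fitted effect of over 65% in size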
Chain of Rap guanine nucleotide exchange factor 4 (Homo sapiens) (Q8WZA2 whole entry, looked up): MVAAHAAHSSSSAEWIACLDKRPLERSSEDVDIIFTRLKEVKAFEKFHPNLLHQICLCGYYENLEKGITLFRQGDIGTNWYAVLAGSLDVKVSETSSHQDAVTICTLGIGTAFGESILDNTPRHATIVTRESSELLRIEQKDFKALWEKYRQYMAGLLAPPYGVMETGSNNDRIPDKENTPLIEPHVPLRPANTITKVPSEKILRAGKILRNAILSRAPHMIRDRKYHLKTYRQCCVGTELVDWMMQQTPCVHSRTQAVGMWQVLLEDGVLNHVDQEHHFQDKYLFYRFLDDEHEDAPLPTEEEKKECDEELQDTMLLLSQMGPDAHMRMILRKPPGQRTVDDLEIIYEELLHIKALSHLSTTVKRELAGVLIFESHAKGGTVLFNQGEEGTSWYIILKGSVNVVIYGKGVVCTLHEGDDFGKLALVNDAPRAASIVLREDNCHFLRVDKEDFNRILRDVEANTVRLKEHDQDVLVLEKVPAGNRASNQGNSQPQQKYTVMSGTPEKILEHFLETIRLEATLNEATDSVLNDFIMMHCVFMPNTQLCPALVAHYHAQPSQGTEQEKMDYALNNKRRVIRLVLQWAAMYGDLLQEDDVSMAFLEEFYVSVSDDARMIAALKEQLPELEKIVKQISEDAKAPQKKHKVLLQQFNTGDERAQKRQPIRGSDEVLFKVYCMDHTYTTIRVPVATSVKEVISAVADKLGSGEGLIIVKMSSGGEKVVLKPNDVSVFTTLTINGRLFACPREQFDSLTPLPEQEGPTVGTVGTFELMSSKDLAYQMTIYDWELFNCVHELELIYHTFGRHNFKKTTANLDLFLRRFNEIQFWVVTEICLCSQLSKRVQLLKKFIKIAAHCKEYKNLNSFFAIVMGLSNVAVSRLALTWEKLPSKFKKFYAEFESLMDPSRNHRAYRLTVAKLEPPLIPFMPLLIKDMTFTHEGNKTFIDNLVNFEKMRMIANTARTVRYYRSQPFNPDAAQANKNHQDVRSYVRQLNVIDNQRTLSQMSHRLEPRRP

[8] = molecular target: Rap guanine nucleotide exchange factor 4 (Homo sapiens) (UniProt Q8WZA2); assay: Confirmatory qHTS for antagonist of cAMP-regulated guanine nucleotide exchange factor 4 (EPAC2) (AID 1645885); further: nearly all actives have a fitted effect of over 25% in size; further: potency means the concentration at half of the fitted maximal effect
[9] = A High-Content qHTS Against Drug Library for the Identification of Small Molecules that Inhibit DYT1 Early Onset Primary Dystonia-Associated Cell Pathology (AID 1645839; calls by dose curve; further: series mostly up to about 46 µM)
Procedure, shortened: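 High-content imaging quantified EGFP-TorsinA mislocalization in HEK293-derived cells inducibly expressing DYT1 mutant torsinA, after 48 h exposure to compound given together with tetracycline induction. Cell count served as a toxicity channel alongside %pathology.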

[10] = molecular target: Cytochrome P450 2C9 (Homo sapiens) (UniProt P11712); assay: Cytochrome P450 family 2 subfamily C member 9 (CYP2C9) small molecule antagonists: luciferase biochemical (cell-free) qHTS assay (AID 1645842; active means well fitted curve in the direction sought with a large enough effect in the repeat runs; an effect the other way counts as inactive or inconclusive; further: nearly all actives have a fitted effect of over 55% in size; further: potency means the concentration at half of the fitted maximal effect)
Chain of Cytochrome P450 2C9 (Homo sapiens) (P11712 whole entry, looked up): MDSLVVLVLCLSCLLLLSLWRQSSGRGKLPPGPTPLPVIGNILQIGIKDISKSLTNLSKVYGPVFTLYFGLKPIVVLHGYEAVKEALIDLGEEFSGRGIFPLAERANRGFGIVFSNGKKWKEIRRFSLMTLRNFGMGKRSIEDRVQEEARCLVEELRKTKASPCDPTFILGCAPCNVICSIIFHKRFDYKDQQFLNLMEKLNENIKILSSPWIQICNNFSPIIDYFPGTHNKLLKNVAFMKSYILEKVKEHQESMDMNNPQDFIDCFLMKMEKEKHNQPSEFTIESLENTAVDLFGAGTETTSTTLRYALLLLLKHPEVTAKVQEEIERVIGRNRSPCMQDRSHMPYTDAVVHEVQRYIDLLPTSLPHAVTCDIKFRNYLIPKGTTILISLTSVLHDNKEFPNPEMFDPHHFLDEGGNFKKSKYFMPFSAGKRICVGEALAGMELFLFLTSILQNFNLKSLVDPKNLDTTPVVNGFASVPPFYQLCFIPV
Procedure, shortened: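 P450-Glo CYP2C9 system: proluciferin substrate with enzyme in mix containing 0.4% BSA, 10 min at room temperature, then NADPH regeneration solution added and incubated 1 h at 37C. Detection reagent stopped reaction; luminescence read after 20 min as RLU.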

[11] = NCATS anti-infectives library activity on HEK293 viability as a counter-qHTS vs the C. elegans viability qHTS (AID 1745854); further: on the % scale 0 is the no-effect control and ±100 the full control effect
Procedure, shortened: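 CellTiter-Glo luminescence, read on a CCD imager, scored viability of HEK293 cells after 24 hr compound exposure at 37C. Library tested in several concentrations, 1:5 steps, up to 41.7 uM; digitonin served as control.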

[12] = molecular target: Rap guanine nucleotide exchange factor 3 (Homo sapiens) (UniProt O95398); assay: Confirmatory qHTS for antagonist of cAMP-regulated guanine nucleotide exchange factor 3 (EPAC1) (AID 1645880);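 further: plate controls were DMSO only for no effect and full effect of the ATA control for full effect; nearly all actives have a fitted effect of over 55% in size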
Procedure, shortened: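 Released BODIPY-GDP fluoresces less than Rap1-bound BODIPY-GDP; the signal is followed at 480/540 nm at 5-min intervals over 30 min, after 5 min at room temperature. Reactions contain 100 nM EPAC1, 250 nM RAP1B-BODIPY-GDP and 50 uM GDP; results are normalized to ATA and DMSO.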

Cc1ncc([N+](=O)[O-])n1CC(O)CCl (stereo not given)
inactive: Potency [1] | Potency [2] | Potency [3]

CC(C)NC[C@H](O)c1ccc(O)c(O)c1
1.12 µM (active) and inactive: Potency [4]
inactive: Potency [1]

Cc1c(Cl)cccc1Nc1ccccc1C(=O)O
inactive: Potency [1] | Potency [5] | Potency [6] | Potency [7]
active: Potency [8] 44.1 µM

CCN(CC)CCOC(=O)C1(C2CCCCC2)CCCCC1
inactive: Potency [1] | Potency [4] | Potency [2]

C#CCN(C)Cc1ccccc1
inactive: Potency [9] | Potency [5] | Potency [10] | Potency [4] | Potency [2] | Potency [3]

NC(=O)NNc1ccccc1
inactive: Potency [1] | Potency [2] | Potency [3]

NC(=O)c1ncn([C@@H]2O[C@H](CO)[C@@H](O)[C@H]2O)n1
active: Potency [3] 14.8 µM
inactive: Potency [1] | Potency [5] | Potency [4] | outcome [11]

CCC(=O)Nc1ccc(O)cc1
inactive: Potency [9] | Potency [5] | Potency [10] | Potency [2] | Potency [3]

CCCCC/C(C=O)=C\c1ccccc1
inactive: Potency [9] | Potency [5] | Potency [10] | Potency [2] | Potency [3]

NC(=O)N/N=C/c1ccc([N+](=O)[O-])o1
active: Potency [5] 13.4 µM | Potency [3] 24.3 µM
inactive: Potency [1] | Potency [10]

O=C(O)c1ccccc1O
inactive: Potency [1] | Potency [2] | Potency [3] | outcome [11]

CC1=C(CC(=O)O)c2cc(F)ccc2/C1=C\c1ccc(S(C)=O)cc1 (stereo not given)
inactive: Potency [1] | Potency [5] | Potency [4]

CC1=C(/C=C/C(C)=C/C=C/C(C)=C/C(=O)O)C(C)(C)CCC1
active: Potency [2] 21.1 µM
inactive: Potency [1] | Potency [5] | Potency [4]

COc1cc(C(=O)N2CCOCC2)cc(OC)c1OC
inactive: Potency [9] | Potency [5] | Potency [10] | Potency [2] | Potency [3]

CC[C@@]1(c2ccccc2)NC(=O)N(C)C1=O
inactive: Potency [9] | Potency [5] | Potency [10] | Potency [2] | Potency [3]

N[C@@H](CSSC[C@H](N)C(=O)O)C(=O)O
inactive: % pathology change, negative = correction [9] 10.2% [at 0.369 µM] | activity change, negative = inhibition [5] -1.65% [at 0.91 µM] | activity change, negative = inhibition [10] 15.4% [at 0.91 µM] | activity change, negative = viability loss [2] -6.57% [at 0.588 µM] | activity change, negative = cell killing [3] 2.98% [at 0.588 µM]

O=Cc1ccccc1C=O
inactive: Potency [9] | Potency [5] | Potency [10] | Potency [2] | Potency [3]

CNCC(O)c1ccc(O)c(O)c1 (stereo not given)
inactive: Potency [9] | Potency [10] | Potency [4] | Potency [2]

C[C@@H]1CCN(C(=O)[C@H](CCCN=C(N)N)NS(=O)(=O)c2cccc3c2NC[C@H](C)C3)[C@@H](C(=O)O)C1
inactive: Potency [9] | Potency [5] | Potency [10] | Potency [2] | Potency [3]

O=S(=O)(O)NC1CCCCC1
inactive: Potency [9] | Potency [5] | Potency [10] | Potency [2] | Potency [3]

N[C@@H](CSCCCO)C(=O)O
inactive: Potency [9] | Potency [5] | Potency [10] | Potency [2] | Potency [3]

Cc1cc2nc3c(=O)[nH]c(=O)nc-3n(C[C@H](O)[C@H](O)[C@H](O)CO)c2cc1C
inactive: Potency [9] | Potency [10] | Potency [2] | Potency [3] | Potency [12] | Potency [8]

N[C@H](C(=O)O)c1ccc(O)cc1
inactive: Potency [9] | Potency [5] | Potency [10] | Potency [2] | Potency [3]

CC1(C)OC(=O)NC1=O
inactive: Potency [9] | Potency [5] | Potency [10] | Potency [2] | Potency [3]

COc1ccccc1O
active: Potency [3] 39 µM
inactive: Potency [9] | Potency [5] | Potency [10]

CC1=C(C/C=C(\C)CCC[C@H](C)CCC[C@H](C)CCCC(C)C)C(=O)c2ccccc2C1=O
inactive: Potency [9] | Potency [5] | Potency [2] | Potency [3]

COc1ccc2cc1Oc1cc3c(cc1OC)CC[N+](C)(C)[C@H]3Cc1ccc(cc1)Oc1c(OC)c(OC)cc3c1[C@@H](C2)[N+](C)(C)CC3
inactive: Potency [9] | Potency [5] | Potency [10] | Potency [2] | Potency [3]

NCCNCCNCCN
inactive: Potency [9] | Potency [10] | Potency [2] | Potency [3]

COC(=O)C1=C(C)NC(C)=C(C(=O)OC)C1c1ccccc1[N+](=O)[O-]
inactive: Potency [9] | Potency [4]

CN1[C@@H]2CC[C@H]1CC(OC(=O)C(O)c1ccccc1)C2 (stereo not given in full)
inactive: Potency [9] | Potency [5] | Potency [10] | Potency [2] | Potency [3]

C[C@@H](O)[C@H](N)C(=O)O
inactive: Potency [9] | Potency [5] | Potency [10] | Potency [2] | Potency [3]

CC(=O)Oc1c(C)c(C)c2c(c1C)CC[C@@](C)(CCC[C@H](C)CCC[C@H](C)CCCC(C)C)O2
inactive: Potency [9] | Potency [10] | Potency [2] | Potency [3]

CN(C)CCCO[C@@H]1[C@H]2OC(C)(C)O[C@H]2O[C@@H]1C(O)CO (stereo not given in full)
inactive: Potency [9] | Potency [5] | Potency [10] | Potency [2] | Potency [3]

Oc1cn2c(n1)Nc1ccc(Cl)c(Cl)c1C2
inactive: Potency [9] | Potency [5] | Potency [2] | Potency [3]
active: Potency [10] 6.74 µM

O=C(O)COc1nn(Cc2ccccc2)c2ccccc12
inactive: Potency [9] | Potency [5] | Potency [2] | Potency [3]

Cc1ncc(COP(=O)(O)O)c(C=O)c1O
inactive: Potency [9] | Potency [5] | Potency [10] | Potency [2] | Potency [3] | outcome [11]

O=C1OC(OC(=O)c2cccnc2Nc2cccc(C(F)(F)F)c2)c2ccccc21 (stereo not given)
inactive: Potency [9] | Potency [5] | Potency [2] | Potency [3]

CC12CCC(CC1)C(C)(C)O2
inactive: Potency [9] | Potency [5] | Potency [10] | Potency [2] | Potency [3]

O=c1cc(CO)occ1O
inactive: Potency [9] | Potency [5] | Potency [10] | Potency [2] | Potency [3] | outcome [11]

Reference: PubChem BioAssay (NCATS)
